Reference: PubChem BioAssay (EPA / NIEHS)
Several values for one entry are separate records, joined by “and”; a condition that tells them apart may be missing. Identical values can stand only once. Inconclusive results are not listed. Some structures have more than one record in an assay (separate samples or runs), and their calls can disagree. Activity calls are given as the source filed them. Rule for the calls: active = hit-call score of the fitted dose curve at least 0.9, where 1 is the maximum; inconclusive = response in the unintended direction; inactive = score below 0.9.

Assays:
[1] = ATG_M_06_XSP2: Attagene TRANS-FACTORIAL Multi-Species (XSP2) HepG2 Assay for M06 Transcription Factor (Internal Marker) (AID 2283811);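 note: hits are increases in signal above the DMSO baseline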
Outline: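 HepG2 cells transiently transfected with GAL4-UAS multi-reporter constructs, dosed 24 h with 3 nM 6-alpha-fluorotestosterone plus 1.5 nM norgestrel present to stimulate androgen receptor. Reporter mRNA quantified by RT-PCR, 6-FAM labelling, HpaI digestion and capillary electrophoresis; gain-of-signal fitted versus DMSO baseline.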

[2] = test system: turtle Estrogen Receptor (ERa), gene 101933533; assay: ATG_trERa_XSP2: Attagene TRANS-FACTORIAL Multi-Species (XSP2) HepG2 Assay for turtle Estrogen Receptor (ERa) (AID 2283812);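 note: human HepG2 liver cells transiently expressing turtle ERa-Gal4 chimeric receptor; actives raise reporter signal above DMSO so AC50 reflects agonist activity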
Outline: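 HepG2 cells transiently transfected with GAL4-UAS reporter units expressing turtle ERa-Gal4 chimera. Reporter mRNA measured after 24 h dosing by RT-PCR, fluorescent labelling and capillary electrophoresis; gain of signal fitted versus DMSO.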

[3] = biological target: Estrogen receptor beta (Homo sapiens) (UniProt Q92731); assay: ATG_hERb_XSP2: Attagene TRANS-FACTORIAL Multi-Species (XSP2) HepG2 Assay for human Estrogen Receptor (ERb) (AID 2283813);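 note: actives raise reporter mRNA above DMSO so AC50 reflects agonist induction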
Sequence of Estrogen receptor beta (Homo sapiens) (Q92731 whole entry, looked up, the tested form may be a part): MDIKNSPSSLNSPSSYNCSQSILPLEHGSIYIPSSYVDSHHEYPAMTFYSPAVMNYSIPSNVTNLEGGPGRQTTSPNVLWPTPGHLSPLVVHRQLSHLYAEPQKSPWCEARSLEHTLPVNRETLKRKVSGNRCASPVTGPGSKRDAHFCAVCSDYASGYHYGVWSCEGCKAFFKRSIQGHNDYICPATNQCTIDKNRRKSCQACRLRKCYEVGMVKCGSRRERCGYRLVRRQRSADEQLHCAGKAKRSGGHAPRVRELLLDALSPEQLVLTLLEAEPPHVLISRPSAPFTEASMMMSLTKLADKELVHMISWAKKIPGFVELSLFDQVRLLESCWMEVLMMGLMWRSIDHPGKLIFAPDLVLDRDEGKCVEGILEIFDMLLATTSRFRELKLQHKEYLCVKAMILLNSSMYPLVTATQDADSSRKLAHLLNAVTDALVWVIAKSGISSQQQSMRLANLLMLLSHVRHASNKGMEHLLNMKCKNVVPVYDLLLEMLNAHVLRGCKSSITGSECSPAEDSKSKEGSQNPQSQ
Outline: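 HepG2 cells transiently transfected with GAL4-UAS reporter units and chimeric human ERb-Gal4, 24 h exposure. Reporter mRNA quantified by RT-PCR with FAM labelling, HpaI digestion and capillary electrophoresis; gain of signal versus DMSO.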

[4] = biological target: zebrafish Estrogen Receptor (ER1), esr1 (gene 259252) (UniProt P57717); assay: ATG_zfER1_XSP2: Attagene TRANS-FACTORIAL Multi-Species (XSP2) HepG2 Assay for zebrafish Estrogen Receptor (ER1) (AID 2283816)
Sequence of zebrafish Estrogen Receptor (ER1), esr1 (gene 259252) (P57717 whole entry, looked up, the tested form may be a part): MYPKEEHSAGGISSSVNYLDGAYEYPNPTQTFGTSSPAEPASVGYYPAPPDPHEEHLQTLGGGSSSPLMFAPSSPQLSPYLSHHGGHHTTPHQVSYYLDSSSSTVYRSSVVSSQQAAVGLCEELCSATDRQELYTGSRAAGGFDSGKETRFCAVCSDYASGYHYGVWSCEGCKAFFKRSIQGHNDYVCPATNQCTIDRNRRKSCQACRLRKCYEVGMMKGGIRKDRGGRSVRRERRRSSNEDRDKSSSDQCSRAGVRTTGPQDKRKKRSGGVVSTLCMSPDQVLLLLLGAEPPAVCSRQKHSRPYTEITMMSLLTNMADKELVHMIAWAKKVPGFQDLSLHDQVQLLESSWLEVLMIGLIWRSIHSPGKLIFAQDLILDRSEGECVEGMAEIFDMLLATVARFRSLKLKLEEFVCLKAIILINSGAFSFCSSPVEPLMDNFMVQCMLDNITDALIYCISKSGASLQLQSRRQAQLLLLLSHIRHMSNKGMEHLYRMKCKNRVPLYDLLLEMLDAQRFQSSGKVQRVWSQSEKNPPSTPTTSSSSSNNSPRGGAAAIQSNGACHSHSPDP
Outline: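 HepG2 cells transiently transfected with a GAL4-UAS reporter and a chimeric zebrafish ER1-Gal4 construct, dosed 24 h. Reporter mRNA quantified by RT-PCR, labelling, HpaI digestion and capillary electrophoresis, relative to DMSO.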

[5] = biological target: chicken Estrogen Receptor (ERa), ESR1 (gene 396099) (UniProt P06212); assay: ATG_chERa_XSP2: Attagene TRANS-FACTORIAL Multi-Species (XSP2) HepG2 Assay for chicken Estrogen Receptor (ERa) (AID 2283817);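 note: actives raise reporter signal above DMSO so AC50 reflects ER activation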
Outline: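 HepG2 cells transiently transfected with multiplexed GAL4-UAS reporter units expressing chimeric chicken ERa-Gal4; 24 h compound exposure. Reporter mRNA measured by RT-PCR with 6-FAM labelling, HpaI digestion and capillary electrophoresis; gain-of-signal fitted versus DMSO.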

[6] = test system: zebrafish Estrogen Receptor (ER2a), gene 317734; assay: ATG_zfER2a_XSP2: Attagene TRANS-FACTORIAL Multi-Species (XSP2) HepG2 Assay for zebrafish Estrogen Receptor (ER2a) (AID 2283818);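 note: hits raise reporter mRNA so AC50 reflects activation of zebrafish ER2a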
Outline: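 HepG2 cells transiently transfected with GAL4-UAS reporter units and chimeric zebrafish ER2a-Gal4, exposed 24 h; medium contains 3 nM 6-alpha-fluorotestosterone and 1.5 nM norgestrel. Reporter mRNA quantified by RT-PCR, HpaI digestion, capillary electrophoresis; gain versus DMSO.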

[7] = ATG_M_32_XSP1: Attagene TRANS-FACTORIAL Multi-Species (XSP1) HepG2 Assay for M32 Transcription Factor (Internal Marker) (AID 2283799)
Outline: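 HepG2 cells transiently transfected with multi-species TRANS reporter units, dosed 24 h with 3 nM 6-alpha-fluorotestosterone present. Internal-marker reporter mRNA quantified by RT-PCR and capillary electrophoresis; positive-direction fit versus DMSO.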

[8] = biological target: Peroxisome proliferator-activated receptor gamma (Homo sapiens) (UniProt P37231); assay: ATG_hPPARg_XSP1: Attagene TRANS-FACTORIAL Multi-Species (XSP1) HepG2 Assay for human Peroxisome Proliferator-activated Receptor gamma (PPARg) (AID 2283800)
Sequence of Peroxisome proliferator-activated receptor gamma (Homo sapiens) (P37231 whole entry, looked up, the tested form may be a part): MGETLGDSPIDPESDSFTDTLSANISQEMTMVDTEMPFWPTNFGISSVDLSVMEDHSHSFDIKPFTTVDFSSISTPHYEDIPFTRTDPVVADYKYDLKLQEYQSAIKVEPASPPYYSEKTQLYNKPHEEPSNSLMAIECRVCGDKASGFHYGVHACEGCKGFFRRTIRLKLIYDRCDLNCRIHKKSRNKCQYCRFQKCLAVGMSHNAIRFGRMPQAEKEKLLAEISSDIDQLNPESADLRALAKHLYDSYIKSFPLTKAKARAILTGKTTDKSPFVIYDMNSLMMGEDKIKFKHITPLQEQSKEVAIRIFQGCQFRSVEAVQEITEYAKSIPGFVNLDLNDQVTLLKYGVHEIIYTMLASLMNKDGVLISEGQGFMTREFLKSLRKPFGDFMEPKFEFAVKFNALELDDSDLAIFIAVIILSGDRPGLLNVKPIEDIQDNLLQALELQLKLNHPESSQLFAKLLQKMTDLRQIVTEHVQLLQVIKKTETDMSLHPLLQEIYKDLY
Outline: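 HepG2 cells transiently transfected with GAL4-UAS reporter units carrying chimeric NR-Gal4 proteins; 3 nM 6-alpha-fluorotestosterone present. After 24 h dosing, reporter mRNA quantified by RT-PCR and capillary electrophoresis; gain of signal relative to DMSO.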

[9] = test system: zebrafish Peroxisome Proliferator-activated Receptor gamma (PPARg), gene 557037; assay: ATG_zfPPARg_XSP1: Attagene TRANS-FACTORIAL Multi-Species (XSP1) HepG2 Assay for zebrafish Peroxisome Proliferator-activated Receptor gamma (PPARg) (AID 2283801)
Outline: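 HepG2 cells transiently transfected with GAL4-UAS reporter units including a zebrafish PPARg–GAL4 chimera, dosed 24 h with 3 nM 6-alpha-fluorotestosterone present. Reporter mRNA quantified by RT-PCR, FAM labelling, HpaI digestion and capillary electrophoresis; induction versus DMSO.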

[10] = biological target: mouse Peroxisome Proliferator-activated Receptor gamma (PPARg), Pparg (gene 19016) (UniProt P37238); assay: ATG_mPPARg_XSP1: Attagene TRANS-FACTORIAL Multi-Species (XSP1) HepG2 Assay for mouse Peroxisome Proliferator-activated Receptor gamma (PPARg) (AID 2283802)
Sequence of mouse Peroxisome Proliferator-activated Receptor gamma (PPARg), Pparg (gene 19016) (P37238 whole entry, looked up, the tested form may be a part): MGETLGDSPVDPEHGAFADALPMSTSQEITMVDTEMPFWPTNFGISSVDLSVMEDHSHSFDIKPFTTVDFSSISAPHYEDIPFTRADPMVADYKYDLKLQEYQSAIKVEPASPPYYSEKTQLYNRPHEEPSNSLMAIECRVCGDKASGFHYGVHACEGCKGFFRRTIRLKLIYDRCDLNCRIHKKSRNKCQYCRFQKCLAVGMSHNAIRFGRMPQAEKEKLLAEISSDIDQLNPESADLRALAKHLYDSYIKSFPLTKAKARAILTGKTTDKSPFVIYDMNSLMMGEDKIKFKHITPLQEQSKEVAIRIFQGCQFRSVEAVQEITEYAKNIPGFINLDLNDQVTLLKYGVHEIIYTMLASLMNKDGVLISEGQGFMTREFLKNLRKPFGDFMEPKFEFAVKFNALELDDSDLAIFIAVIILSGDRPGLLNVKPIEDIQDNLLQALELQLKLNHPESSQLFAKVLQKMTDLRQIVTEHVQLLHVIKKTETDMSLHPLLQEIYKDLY
Outline: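 HepG2 cells transiently transfected with GAL4-UAS reporter units driven by mouse PPARg–GAL4 chimera; 3 nM 6-alpha-fluorotestosterone present. After 24 h dosing, reporter mRNA quantified by RT-PCR, fluorescent labelling and capillary electrophoresis; gain of signal versus DMSO.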

[11] = biological target: Nuclear receptor subfamily 1 group I member 2 (Mus musculus) (UniProt O54915); assay: ATG_mPXR_XSP1: Attagene TRANS-FACTORIAL Multi-Species (XSP1) HepG2 Assay for mouse Pregnane X Receptor (PXR) (AID 2283803)
Sequence of Nuclear receptor subfamily 1 group I member 2 (Mus musculus) (O54915 whole entry, looked up, the tested form may be a part): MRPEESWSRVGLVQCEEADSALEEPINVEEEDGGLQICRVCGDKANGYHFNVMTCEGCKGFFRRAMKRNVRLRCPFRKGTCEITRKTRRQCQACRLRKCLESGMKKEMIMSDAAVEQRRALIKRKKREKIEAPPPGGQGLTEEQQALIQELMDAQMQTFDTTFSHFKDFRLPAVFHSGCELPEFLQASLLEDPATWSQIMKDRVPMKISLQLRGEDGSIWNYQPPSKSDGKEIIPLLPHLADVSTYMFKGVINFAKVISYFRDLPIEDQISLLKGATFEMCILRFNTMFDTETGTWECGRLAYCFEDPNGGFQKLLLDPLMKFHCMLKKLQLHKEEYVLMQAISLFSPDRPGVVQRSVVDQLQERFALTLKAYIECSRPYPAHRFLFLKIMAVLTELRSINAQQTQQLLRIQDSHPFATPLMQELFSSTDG
Outline: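 Transiently transfected HepG2 cells expressing a receptor-Gal4 chimera drive a GAL4-UAS reporter; 3 nM 6-alpha-fluorotestosterone included. Reporter mRNA read 24 h post-dose by RT-PCR and capillary electrophoresis; gain of signal relative to DMSO.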

[12] = test system: turtle Thyroid Hormone Receptor, alpha (TRa), gene 101949057; assay: ATG_trTRa_XSP1: Attagene TRANS-FACTORIAL Multi-Species (XSP1) HepG2 Assay for turtle Thyroid Hormone Receptor, alpha (TRa) (AID 2283806)
Outline: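 HepG2 cells transiently transfected with GAL4-UAS reporter units and chimeric receptor-Gal4 constructs, with 3 nM 6-alpha-fluorotestosterone present. Reporter mRNA was quantified 24 h after dosing by RT-PCR, 6-FAM labelling and capillary electrophoresis; gain of signal versus DMSO.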

[13] = biological target: zebrafish Thyroid Hormone Receptor alpha (TRa), thraa (gene 30670) (UniProt Q98867); assay: ATG_zfTRa_XSP1: Attagene TRANS-FACTORIAL Multi-Species (XSP1) HepG2 Assay for zebrafish Thyroid Hormone Receptor alpha (TRa) (AID 2283807)
Sequence of zebrafish Thyroid Hormone Receptor alpha (TRa), thraa (gene 30670) (Q98867 whole entry, looked up, the tested form may be a part): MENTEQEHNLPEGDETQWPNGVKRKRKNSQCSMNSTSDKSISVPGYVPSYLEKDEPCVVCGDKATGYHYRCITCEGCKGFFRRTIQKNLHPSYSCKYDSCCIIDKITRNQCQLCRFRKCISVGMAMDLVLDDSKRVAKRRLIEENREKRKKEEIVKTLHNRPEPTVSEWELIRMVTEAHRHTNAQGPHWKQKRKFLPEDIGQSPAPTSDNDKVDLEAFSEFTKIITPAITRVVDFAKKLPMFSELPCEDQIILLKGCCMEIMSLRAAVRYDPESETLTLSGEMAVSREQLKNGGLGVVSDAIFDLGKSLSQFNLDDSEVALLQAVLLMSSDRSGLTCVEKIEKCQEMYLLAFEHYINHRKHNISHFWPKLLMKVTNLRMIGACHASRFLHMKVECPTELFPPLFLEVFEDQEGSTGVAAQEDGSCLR
Outline: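 HepG2 cells transiently transfected with GAL4-UAS reporter units including a zebrafish TRa–Gal4 chimera, dosed 24 h with 3 nM 6-alpha-fluorotestosterone present. Reporter mRNA quantified by RT-PCR and capillary electrophoresis; gain versus DMSO.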

[14] = biological target: zebrafish Thyroid Hormone Receptor beta (TRb), thrb (gene 30607) (UniProt Q9PVE4); assay: ATG_zfTRb_XSP1: Attagene TRANS-FACTORIAL Multi-Species (XSP1) HepG2 Assay for zebrafish Thyroid Hormone Receptor beta (TRb) (AID 2283809)
Sequence of zebrafish Thyroid Hormone Receptor beta (TRb), thrb (gene 30607) (Q9PVE4 whole entry, looked up, the tested form may be a part): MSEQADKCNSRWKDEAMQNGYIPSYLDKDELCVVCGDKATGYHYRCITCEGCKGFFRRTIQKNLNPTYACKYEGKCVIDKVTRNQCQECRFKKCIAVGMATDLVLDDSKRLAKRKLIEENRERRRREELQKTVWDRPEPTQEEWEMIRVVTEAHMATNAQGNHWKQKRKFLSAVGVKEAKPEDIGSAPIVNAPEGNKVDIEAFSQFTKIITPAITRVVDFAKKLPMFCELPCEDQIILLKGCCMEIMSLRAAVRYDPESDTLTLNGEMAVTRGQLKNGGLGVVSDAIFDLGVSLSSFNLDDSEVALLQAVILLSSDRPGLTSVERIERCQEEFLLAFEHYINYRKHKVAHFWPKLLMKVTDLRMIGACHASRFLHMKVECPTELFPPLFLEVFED
Outline: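 HepG2 cells transiently transfected with multiplexed GAL4-UAS reporter units expressing chimeric zebrafish TRb–Gal4. Dosed 24 h with 3 nM 6-alpha-fluorotestosterone present; reporter mRNA measured by RT-PCR, HpaI digestion and capillary electrophoresis; gain of signal versus DMSO.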

[15] = ATG_XTT_Cytotoxicity_XSP1: Cytotoxicity Assessment in the Attagene TRANS-FACTORIAL Multi-Species (XSP1) HepG2 Assay (AID 2283810)
Outline: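 XTT viability readout taken at 24 hours post-dosing in HepG2 liver cells co-treated with 3 nM 6-alpha-fluorotestosterone. Signal loss relative to DMSO controls reflects cytotoxicity.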

[16] = biological target: GAL4 Transcription Factor (Internal Marker), GAL4 (gene 855828) (UniProt P04386); assay: ATG_GAL4_XSP2: Attagene TRANS-FACTORIAL Multi-Species (XSP2) HepG2 Assay for GAL4 Transcription Factor (Internal Marker) (AID 2283814);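 note: GAL4 reporter mRNA background control in MRTU transfected cells not a receptor target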
Sequence of GAL4 Transcription Factor (Internal Marker), GAL4 (gene 855828) (P04386 whole entry, looked up, the tested form may be a part): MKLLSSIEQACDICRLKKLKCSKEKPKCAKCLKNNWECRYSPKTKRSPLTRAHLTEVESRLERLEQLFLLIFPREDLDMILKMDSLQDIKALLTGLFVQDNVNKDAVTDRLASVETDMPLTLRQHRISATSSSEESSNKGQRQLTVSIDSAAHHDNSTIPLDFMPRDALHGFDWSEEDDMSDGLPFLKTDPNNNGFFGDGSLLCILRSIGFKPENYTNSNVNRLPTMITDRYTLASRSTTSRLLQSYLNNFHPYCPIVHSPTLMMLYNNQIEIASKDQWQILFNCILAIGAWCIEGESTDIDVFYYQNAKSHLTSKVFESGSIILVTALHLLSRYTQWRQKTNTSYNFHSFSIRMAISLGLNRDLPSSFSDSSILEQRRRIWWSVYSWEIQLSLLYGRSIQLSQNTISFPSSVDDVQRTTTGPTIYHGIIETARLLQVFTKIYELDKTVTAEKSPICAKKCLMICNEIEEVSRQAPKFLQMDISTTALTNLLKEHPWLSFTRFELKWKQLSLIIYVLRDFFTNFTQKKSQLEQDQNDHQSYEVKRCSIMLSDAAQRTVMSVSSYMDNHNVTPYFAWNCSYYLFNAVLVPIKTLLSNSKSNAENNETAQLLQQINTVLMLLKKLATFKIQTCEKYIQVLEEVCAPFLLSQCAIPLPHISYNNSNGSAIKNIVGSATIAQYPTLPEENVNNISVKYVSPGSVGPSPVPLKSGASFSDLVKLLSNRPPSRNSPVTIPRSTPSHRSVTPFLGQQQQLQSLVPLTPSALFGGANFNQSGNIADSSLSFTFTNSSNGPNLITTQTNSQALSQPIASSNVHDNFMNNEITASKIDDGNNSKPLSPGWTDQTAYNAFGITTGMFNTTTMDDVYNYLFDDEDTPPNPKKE
Outline: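 HepG2 cells transiently transfected with GAL4-UAS reporter units, stimulated with 3 nM 6-alpha-fluorotestosterone plus 1.5 nM norgestrel, dosed 24 h. Reporter mRNA by RT-PCR/capillary electrophoresis; gain-of-signal fit versus DMSO, background control.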

[17] = test system: turtle Androgen Receptor (AR), gene 101947425; assay: ATG_trAR_XSP2: Attagene TRANS-FACTORIAL Multi-Species (XSP2) HepG2 Assay for turtle Androgen Receptor (AR) (AID 2283815)
Outline: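 HepG2 cells transiently transfected with GAL4-UAS reporter units for chimeric NR-Gal4 receptors; 24 h dosing in presence of 3 nM 6-alpha-fluorotestosterone and 1.5 nM norgestrel. Reporter mRNA by RT-PCR and capillary electrophoresis, gain of signal versus DMSO.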

[18] = test system: chicken Androgen Receptor (AR), gene 422165; assay: ATG_chAR_XSP2: Attagene TRANS-FACTORIAL Multi-Species (XSP2) HepG2 Assay for chicken Androgen Receptor (AR) (AID 2283819);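 note: hits raise reporter mRNA above DMSO so potency is for activation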
Outline: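 HepG2 cells transiently transfected with chicken AR–GAL4 chimeric reporter constructs, stimulated with 3 nM 6-alpha-fluorotestosterone plus 1.5 nM norgestrel, dosed 24 h. Reporter mRNA quantified by RT-PCR and capillary electrophoresis; gain of signal fitted versus DMSO.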

[19] = ATG_M_19_XSP1: Attagene TRANS-FACTORIAL Multi-Species (XSP1) HepG2 Assay for M19 Transcription Factor (Internal Marker) (AID 2283798)
Outline: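 HepG2 cells transiently transfected with multiplexed GAL4-UAS reporter units, dosed 24 h with 3 nM 6-alpha-fluorotestosterone present for partial AR stimulation. Reporter mRNA measured by RT-PCR with capillary electrophoresis; gain-of-signal fitted relative to DMSO.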

[20] = biological target: human Thyroid hormone Receptor beta (TRb), THRB (gene 7068) (UniProt P10828); assay: ATG_hTRb_XSP1: Attagene TRANS-FACTORIAL Multi-Species (XSP1) HepG2 Assay for human Thyroid hormone Receptor beta (TRb) (AID 2283808)
Sequence of human Thyroid hormone Receptor beta (TRb), THRB (gene 7068) (P10828 whole entry, looked up, the tested form may be a part): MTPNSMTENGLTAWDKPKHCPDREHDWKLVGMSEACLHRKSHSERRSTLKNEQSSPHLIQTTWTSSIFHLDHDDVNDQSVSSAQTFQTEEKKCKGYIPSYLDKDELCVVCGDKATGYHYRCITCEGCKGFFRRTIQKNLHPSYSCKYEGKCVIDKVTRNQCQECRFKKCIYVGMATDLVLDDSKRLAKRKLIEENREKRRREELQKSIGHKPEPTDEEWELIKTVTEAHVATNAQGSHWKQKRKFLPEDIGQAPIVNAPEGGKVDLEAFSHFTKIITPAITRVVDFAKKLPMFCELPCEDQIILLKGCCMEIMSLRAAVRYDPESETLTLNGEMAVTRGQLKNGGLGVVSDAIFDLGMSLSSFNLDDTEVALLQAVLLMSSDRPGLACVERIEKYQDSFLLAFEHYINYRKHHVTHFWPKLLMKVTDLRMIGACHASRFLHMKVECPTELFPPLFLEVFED
Outline: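 HepG2 cells transiently transfected with reporter units driving GAL4-UAS reporters for chimeric NR-Gal4 proteins; 24 h chemical exposure with 3 nM 6-alpha-fluorotestosterone present. Reporter mRNA quantified by RT-PCR and capillary electrophoresis, gain of signal versus DMSO.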

Measured: AC50

CCC(CC)Nc1c([N+](=O)[O-])cc(C)c(C)c1[N+](=O)[O-]
active: [2] 2.52 µM and 1.7 µM | [4] 7.37 µM | [5] 5.63 µM and 4.3 µM
inactive: [1] | [3] | [4] | [6]

CCC(=O)Nc1ccc(Cl)c(Cl)c1
inactive: [1] | [2] | [4] | [5] | [6]

CCc1cccc(C)c1N(C(=O)CCl)C(C)COC (stereo not given)
active: [8] 5.37 µM | [10] 25.5 µM | [11] 3.28 µM
not listed: [6] | [19] | [20]
inactive: all other assays above

CCOP(=O)(NC(C)C)Oc1ccc(SC)c(C)c1 (stereo not given)
active: [2] 100 µM and 52.6 µM | [5] 31.1 µM | [6] 100 µM
inactive: [1] | [3] | [16] | [4] | [5] | [6]

Nc1c(Cl)cc([N+](=O)[O-])cc1Cl
inactive: [2] | [3] | [16] | [4] | [5] | [6]
active: [5] 26.8 µM

CCOP(=S)(OCC)Oc1ccc2c(C)c(Cl)c(=O)oc2c1
active: [8] 11.4 µM | [10] 26.7 µM | [11] 0.214 µM
not listed: [4] | [9] | [15] | [17] | [18] | [20]
inactive: all other assays above

COc1ccc(C(=CC(=O)N2CCOCC2)c2ccc(Cl)cc2)cc1OC
inactive: [1] | [2] | [3] | [16] | [4] | [5] | [6]
active: [4] 58.2 µM

CCCOCC(=Nc1ccc(Cl)cc1C(F)(F)F)n1ccnc1
active: [8] 0.985 µM | [10] 0.674 µM | [11] 0.201 µM | [15] 100 µM
not listed: [2] | [16] | [17] | [18]
inactive: all other assays above

C#CCC1=C(C)C(OC(=O)C2C(C=C(C)C)C2(C)C)CC1=O (stereo not given)
inactive: [7] | [13] | [20] | [14] | [15] | [1] | [3] | [4] | [6]
active: [8] 27.2 µM | [10] 26.7 µM | [11] 0.32 µM

C#CC(C)(C)NC(=O)c1cc(Cl)cc(Cl)c1
inactive: [12] | [13] | [20] | [14] | [1] | [2] | [16] | [6]
active: [11] 13.3 µM | [5] 3.34 µM
